An excerpt weighted towards active compounds, which were near 12% of everything screened.
PLK1 PBD block = inhibitors of human PLK1 polo-box domain binding; P53350; Plk1 PBD binding of FITC phosphopeptide, fluorescence polarization; Potency, µM, most hits filed as inhibitors; 360,000 tested, 2.8% active; also: series mostly up to about 57 µM; nearly all actives have a fitted effect of over 65% in size
HP1b binding inh = HP1-beta chromodomain-methylated histone interaction inhibition; AlphaScreen HP1-beta / biotin-H3K9me3 peptide binding; Potency, µM (series often up to 114 µM), most hits filed as inhibitors; 390,000 tested, 0.56% active; also: nearly all actives have a fitted effect of over 70% in size
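AlphaScreen: HP1-beta (50 nM) preformed 30 min with biotin-H3(1-18)K9me3 peptide (50 nM) in PBS pH 7.4, 0.01% Tween-20. Compound added for 30 min at RT, then streptavidin donor/nickel chelate acceptor beads (10 ug/mL) for 30 min.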
BAZ2B inh = BAZ2B (human) inhibition; Q9UIF8; 360,000 tested, 4.4% active; Potency, µM (series often up to 114 µM), actives largely listed as inhibitors; AlphaScreen BAZ2B-H3K14Ac peptide displacement; also: nearly all actives have a fitted effect of over 60% in size
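Protein-peptide AlphaScreen: BAZ2B 50 nM, b-H3K14Ac 50 nM, 1x PBS pH 7.4 + 0.01% Tween-20. Preincubation 30 min RT; cpd 30 min RT (top 110 uM); beads 20 min RT, light-protected.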
JMJD2A Tudor = JMJD2A Tudor domain (human) inhibition | O75164 | AlphaScreen JMJD2A-Tudor / H3K4me3 peptide binding | Potency, µM (series often up to 114 µM), usual class: inhibitors | 390,000 tested, 4.4% active | AID 504339; also: nearly all actives have a fitted effect of over 50% in size
Target sequence (O75164 whole entry, looked up, the tested form may be a part): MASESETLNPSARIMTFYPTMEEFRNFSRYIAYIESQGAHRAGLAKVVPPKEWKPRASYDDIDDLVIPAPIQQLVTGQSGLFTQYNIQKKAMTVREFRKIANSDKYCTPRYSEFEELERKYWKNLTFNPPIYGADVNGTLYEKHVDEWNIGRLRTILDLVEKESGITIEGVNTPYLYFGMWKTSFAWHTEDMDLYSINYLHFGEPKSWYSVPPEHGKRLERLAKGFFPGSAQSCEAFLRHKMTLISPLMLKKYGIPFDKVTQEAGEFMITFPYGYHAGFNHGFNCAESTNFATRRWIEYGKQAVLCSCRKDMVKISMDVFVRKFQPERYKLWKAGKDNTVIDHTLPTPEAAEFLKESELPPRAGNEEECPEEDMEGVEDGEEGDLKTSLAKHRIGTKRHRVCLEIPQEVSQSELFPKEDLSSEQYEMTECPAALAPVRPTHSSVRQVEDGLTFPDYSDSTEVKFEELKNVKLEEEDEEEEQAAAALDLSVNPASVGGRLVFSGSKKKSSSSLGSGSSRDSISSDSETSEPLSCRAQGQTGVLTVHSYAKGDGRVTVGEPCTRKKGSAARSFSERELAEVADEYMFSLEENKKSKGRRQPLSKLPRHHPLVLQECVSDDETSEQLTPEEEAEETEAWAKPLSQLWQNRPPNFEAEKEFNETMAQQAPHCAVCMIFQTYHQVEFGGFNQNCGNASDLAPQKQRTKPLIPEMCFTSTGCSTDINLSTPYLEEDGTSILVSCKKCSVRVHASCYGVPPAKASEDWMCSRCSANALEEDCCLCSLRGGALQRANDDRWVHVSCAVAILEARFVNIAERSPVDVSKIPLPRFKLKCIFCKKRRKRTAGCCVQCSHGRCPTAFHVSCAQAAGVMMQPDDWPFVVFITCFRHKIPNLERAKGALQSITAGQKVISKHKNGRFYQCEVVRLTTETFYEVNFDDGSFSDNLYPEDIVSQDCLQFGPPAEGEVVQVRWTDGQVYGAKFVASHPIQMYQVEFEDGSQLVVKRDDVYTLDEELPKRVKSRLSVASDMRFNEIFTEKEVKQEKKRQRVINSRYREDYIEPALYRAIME
G9a inh = G9a (human) methyltransferase inhibition | Q96KQ7 | G9a H3K9 monomethylation, AlphaScreen, 2 h | Potency, µM (top dose mostly 102 µM), hits mostly inhibitors | 350,000 tested, 8.8% active; also: nearly all actives have a fitted effect of over 75% in size
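Enzyme 20 nM + cpd, 15 min RT; add b-H3K9 pep 500 nM / SAM 20 uM; 2 h RT; anti-H3K9me1 Ab 0.5 ug/mL + SA donor / anti-rabbit acceptor beads 20 ug/mL each, 10 min; AlphaScreen read.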
PI5P4K alpha inh = PI5P4K alpha (human) kinase inhibition; P48426; PI5P4Kalpha enzyme, ADP-Glo luminescence, 60 min; hits give low values; 330,000 tested, 1.2% active; max response, %; active = max response of -50% or lower; inconclusive = between -30% and -50%; inactive = -30% or higher; also: value at the top dose of about 77 µM
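ADP-Glo luminescence end-point read after a 60 min room-temperature kinase reaction of PI5P4Kalpha plus substrate, initiated with ATP at 5 microM final. Buffer: 0.038 M HEPES pH 7.4, EGTA, 0.1% CHAPS, 5% DMSO.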
Hits are given with their value; 0 = inactive; ? = inconclusive; - = no result shown; [ ] = remark or other dose. Unless noted, calls follow the shape of the dose curve; as a rule, active = well fitted curve in the direction sought with a large enough effect; inconclusive = small, poorly fitted or top-dose-only effect, or another doubt; inactive = no such curve, though single readings can be large; an effect the other way counts as inactive or inconclusive.

SMILES	PLK1 PBD block	HP1b binding inh	BAZ2B inh	JMJD2A Tudor	G9a inh	PI5P4K alpha inh
O=C(NNC(=O)c1cccs1)Nc1cccc(Cl)c1	0	0	0	0	0[0.0925 µM]	0
COC(=O)CSc1nc(-c2ccccc2)cc(-c2ccco2)c1C#N	0	0	71µM	?	0[0.501 µM]	-
CCOc1ccc(Nc2nc(C)c(NC(=O)c3cccc(OC)c3)c(Nc3ccc(OCC)cc3)n2)cc1	-	0	?	?	11µM	-
CCOC(=O)c1c(-c2ccccc2)csc1NC(=O)/C(C#N)=C\c1ccc(O)c(OC)c1	0	?	-	28µM	-	?
O=C(O)CN1C(=O)/C(=C\c2cn(-c3ccccc3)nc2-c2ccccc2)SC1=S	21µM	0	?	50µM	11µM	?
Cc1c(Cl)cccc1NC(=O)CN1C(=O)COc2ccc(S(=O)(=O)N3CCOCC3)cc21	-	0	0	0	0	-
C/C(=C(/CCO)SSC[C@@H]1CCCO1)N(C=O)Cc1cnc(C)nc1N	-	-	-	-	0[21.5 µM]	-
C/C(O)=C(\C#N)c1nnc2n1CCCCC2	0	0	56µM	?	10µM	-
CN(CC(=O)Nc1c(Cl)cccc1Cl)C(=O)CCC(=O)c1ccccc1	0	0	0	0	50µM	0
Cc1cc(C)cc(NC(=O)CN2CCN(c3ccccn3)CC2)c1	0	0	0	0	-	0
CCCCCn1cc2c(c1-c1ccc(Br)cc1)c(=O)n(C)c(=O)n2C	-	0	0	0	0	-
Cc1ccc(S(=O)(=O)c2nc(-c3ccco3)oc2SCC(N)=O)cc1	0	0	0	0	?	0
CCN(CC)S(=O)(=O)c1ccc(N2CCCC2)c(NS(=O)(=O)c2ccc(F)cc2)c1	0	0	0	0	?	0
CCSc1ccc2nnc(-c3ccc(F)cc3)n2n1	0	0	0	0	18µM	-
CN(c1ccccc1)S(=O)(=O)c1cccc(NC(=O)c2cccc(C#N)c2)c1	0	0	0	0	0[12.7 µM]	0
COC(=O)c1cc(=O)n(CCc2ccccc2F)c(=Nc2ccc(F)c(Cl)c2)s1	0	0	?	?	40µM	0
Cc1cc([N+](=O)[O-])c2ccccc2c1NS(=O)(=O)c1ccccc1	0	0	-	0	-	0
COC(=O)c1cc(=O)n(-c2ccc(F)cc2)c(=Nc2ccc(F)cc2)s1	0	0	?	?	40µM	0
O=C(NCCCN1CCOCC1)c1cc(-c2ccco2)nc2ccccc12	?	0	-	50µM	-	?
Cc1noc(NS(=O)(=O)c2ccc(N/C=C/C(=O)c3ccc4c(c3)OCO4)cc2)c1C	0	0	?	0	79µM	0
CN(C)c1ccc(CN(C(=O)COc2ccc(F)cc2)C2CCS(=O)(=O)C2)cc1 (stereo not drawn)	0	0	?	0	?	-
Cc1noc(NS(=O)(=O)c2ccc(NC(=O)CSc3nc4ccccc4s3)cc2)c1C	17µM	0	0	?	8.9µM	-
COCc1c(C(=O)N(C)Cc2ccccc2N2CCCC2)oc2ccccc12	0	0	?	45µM	50µM	0
Oc1ccc(-c2nc(-c3ccccc3)c(-c3ccc(Br)cc3)[nH]2)cc1	-	0	?	?	0	-
CCC(CC)N1CCN(CC2CC=CCC2)CC1 (stereo not drawn)	0	?	-	1.8µM	10µM	0
SMILES	PLK1 PBD block	HP1b binding inh	BAZ2B inh	JMJD2A Tudor	G9a inh	PI5P4K alpha inh
N#Cc1cccc(-c2cncnc2NCc2ccccc2)c1	-	-	-	-	0[0.501 µM]	-
O=c1c2cc(N3CCOCC3)ccc2[nH]c(=S)n1CCCN1CCCCCC1	0	0	0	0	0[12.7 µM]	0
CN1CCN(c2cc(N3CCN(C(=O)c4ccco4)CC3)c3c4c(onc24)-c2ccccc2C3=O)CC1	0	?	16µM	40µM	35µM	0
CCOc1cc(C2NC(=O)c3c(sc4c3CCN(C)C4)N2)ccc1OC(=O)c1ccccc1Cl (stereo not drawn)	-	0	0	0	0	-
O=C(CSc1ccc2c(c1)OCCO2)Nc1ccc(Br)cn1	?	0	0	0	45µM	0
O=C(O)c1ccccc1Nc1ccccc1	0	0	0	0	24µM	0
CCN1C(=NCCc2c[nH]c3ccccc23)N[C@@H](c2ccccc2)[C@H](C(=O)OC)[C@H]1C	0	0	?	?	79µM	0
CCc1nc2ccc(C(=O)Nc3ccc(OC)c(OC)c3)cn2c1N(C)Cc1cccs1	0	-	-	-	-	0
COCCn1c(=O)[nH]c(=O)c2c1nc(-c1ccc(-c3ccc(Cl)cc3[N+](=O)[O-])o1)n2Cc1ccccc1	0	?	?	?	8.91µM	?
CCCN(CC(=O)Nc1ccccc1C)C(=O)c1ccc(N2CCCC2)c([N+](=O)[O-])c1	0	0	0	?	0[0.501 µM]	0
Cc1cc(C)nc(NC2=NCCN2C(=O)NC2CCCCC2)n1	7.5µM	0	0	0[11.4 µM]	0[12.7 µM]	?
O=C(O)[C@H](Cc1ccccc1)NC(=O)C(c1ccccc1)(c1ccccc1)c1ccccc1	26.7µM	0	0	?	0[12.7 µM]	0
Cc1ccc(Nc2nc3c(s2)CCC3)c(C)c1	0	0	0	0	?	0
COC(=O)C1=C(CS(=O)(=O)c2ccccc2)NC(=O)NC1c1ccc(OC)c(OC)c1 (stereo not drawn)	0	0	0	0	0	0
CC(=O)c1cccc(NC(=O)COC(=O)c2ccccn2)c1	0	0	?	0	0	0
O=C(Oc1ccc(/C=N/Nc2ccccc2)cc1)c1ccccc1	0	0	0	0	0[0.0925 µM]	0
C#CCOCCOCCOCCNc1nc(N2CCN(C(=O)[C@H](CCCCN)n3cc([C@@H](N)CO)nn3)CC2)nc(N2CCN(C(=O)[C@H](Cc3cc4ccccc4[nH]3)n3cc([C@@H](N)Cc4ccc(O)cc4)nn3)CC2)n1	-	-	31.6µM	-	0[12.7 µM]	-
COc1ccc(Cl)cc1-c1nc(-c2ccc(Br)o2)no1	0	0	0	0	0	0
Cc1ccc(S(=O)(=O)N(C)C)cc1NC(=O)Nc1ccccc1F	0	0	0	0	50µM	0
Cc1sc2nc(CSC(C)C(=O)Nc3ccccn3)[nH]c(=O)c2c1C (stereo not drawn)	0	0	0	0	7.9µM	0
N=c1c(S(=O)(=O)c2ccccc2)cc2c(=O)n3ccccc3nc2n1CCCN1CCOCC1	0	0	0	0	79.4µM	0
NC(=O)c1ccc(N2CCCCC2)c(N2C(=O)C3CC=CCC3C2=O)c1 (stereo not drawn)	0	0	50µM	0	0[12.7 µM]	0
Cc1c(OCC(=O)C(C)(C)C)ccc2c3c(c(=O)oc12)CCCC3	0	0	0	0	0	0
CCNC(=O)C1(C)CCN(C(=O)c2ccc3snnc3c2)C1 (stereo not drawn)	0	-	-	-	-	0
O=C1NC(=Nc2ccccc2Cl)S/C1=C\c1cccc([N+](=O)[O-])c1	26.7µM	0	50.1µM	?	?	0
Cc1cc(/C=C2\C(=O)NN(c3ccccc3)C2=O)c(C)n1-c1ccccc1O	0	0	0	0	0	0
O=C1OC(c2ccc(Cl)cc2)/C(=C(/O)c2ccccc2)C1=O (stereo not drawn)	0	0	?	32µM	-	0
N/C(=N\OC(=O)c1ccccc1[N+](=O)[O-])c1ccccn1	0	0	0	0	3.2µM	0

Screens: PubChem, National Center for Advancing Translational Sciences (NCATS)
